High-throughput results as filed in PubChem BioAssay.
This is a sample that favours compounds with a hit; in the whole collection about 2.4% have one here.
M1 antag: blocks human M1 muscarinic receptor; P11229; CHO-K1 hM1, Fluo-8 calcium fluorescence, ACh EC80 antagonist; inhibition, % at 3 µM; actives 1.3% (n = 360,000); AID 588852;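 active = percent inhibition above its own plate's cutoff, namely the mean of that plate's compound wells plus 3 SD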;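 also: peak over basal fluorescence ratio during 140 s after agonist addition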
Target sequence (P11229 whole entry, looked up): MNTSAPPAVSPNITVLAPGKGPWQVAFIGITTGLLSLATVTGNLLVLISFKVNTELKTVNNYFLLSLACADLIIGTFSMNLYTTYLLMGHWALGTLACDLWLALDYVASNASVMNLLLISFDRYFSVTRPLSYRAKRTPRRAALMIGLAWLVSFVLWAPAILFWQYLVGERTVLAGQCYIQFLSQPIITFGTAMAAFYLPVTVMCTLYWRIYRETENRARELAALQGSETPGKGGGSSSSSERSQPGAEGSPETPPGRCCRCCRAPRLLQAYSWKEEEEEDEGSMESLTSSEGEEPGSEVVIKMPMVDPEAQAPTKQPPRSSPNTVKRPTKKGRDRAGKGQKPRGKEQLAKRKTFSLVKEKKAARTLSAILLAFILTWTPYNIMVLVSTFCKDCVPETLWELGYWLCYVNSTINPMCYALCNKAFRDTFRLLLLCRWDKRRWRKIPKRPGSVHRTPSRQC
M1 PAM: human CHRM1 positive allosteric modulation; AID 588819; actives 0.088% (n = 360,000); activation, % at 3 µM; CHO-K1 hM1, Fluo-8 calcium fluorescence, ACh EC20; 0% = ACh EC20, 100% = maximal ACh; P11229; in the data active = activation above about 19%, passing the limit was not always enough
CHO-K1 Ca antag: nonselective inhibitor or artifact in parental CHO-K1 cells. ATP-induced calcium, Fluo-8 fluorescence. inhibition, % at 3 µM. actives 0.6% (n = 360,000). AID 602250;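 active = inhibition above a per-plate cutoff, the plate's mean sample inhibition plus 3 SD, cut at about 24% in these data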
CHRM1 agonist: agonists of human M1 muscarinic receptor; CHO-K1 hM1, Fluo-8 calcium fluorescence, agonist mode; 0% DMSO, 100% acetylcholine EC100; activation, % at 3 µM; actives 0.33% (n = 360,000); AID 588814;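 active = activation above the run's mean compound activation plus 3 SD, cut at about 16% in these data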;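 also: peak over basal fluorescence ratio within a 140 s kinetic read after compound addition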
M1 PAM parental: nonselective activator or artifact in parental CHO-K1 calcium assay; ATP EC20, Fluo-8 calcium fluorescence; 0% at ATP EC20, 100% at ATP max; activation, % at 3 µM; actives 0.02% (n = 360,000);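 active = activation above the run cutoff, the mean activation of all test compounds plus 3 SD, cut at about 40% in these data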;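 also: peak over basal fluorescence ratio in a 140 s read after ATP addition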
CHO-K1 Ca ag: counter-screen for M1 agonists: effect in parental CHO-K1 cells | actives 0.48% (n = 360,000) | activation, % at 3 µM | Fluo-8 calcium fluorescence; scaled to maximal ATP response, vehicle zero; in the data active = activation above about 15%;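 also: untransfected CHO-K1 host cells lacking M1 receptor as counterscreen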
Numbers stand for hits; - = inactive; . = not tested or not shown.

SMILES | M1 antag | M1 PAM | CHO-K1 Ca antag | CHRM1 agonist | M1 PAM parental | CHO-K1 Ca ag
CC1(C(=O)O)CCCN(C(=O)c2cccnc2Oc2ccccc2)C1 (stereo not given) | - | - | - | - | - | -
O=C(c1ccccc1)c1ccc2nc(-c3ccc(NC(=O)c4ccccc4Br)cc3)[nH]c2c1 | - | - | - | - | - | -
CC(C)CC(c1nnnn1Cc1cccs1)N1CCN(c2nc3ccccc3s2)CC1 (stereo not given) | - | - | - | - | - | -
O=C(Nc1ccc(Cl)cc1)N1CCC(c2nc(-c3ccc(F)cc3)no2)CC1 | 58 | - | - | - | - | -
CCOc1ccc(NS(=O)(=O)c2ccc(C(=O)N(C)CC(=O)Nc3ccc(OC)cc3)cc2)cc1 | - | - | - | - | - | -
COC(=O)c1ccccc1NC(=O)CSc1nc(N)cc(N)n1 | - | - | 26 | - | - | -
CN(C)CCCNc1nc(N)c([N+](=O)[O-])c(NCc2ccccc2)n1 | 52 | - | - | - | - | -
CCOC(=O)c1ccc2nc(NC(=O)C(C)C)sc2c1 | - | - | - | - | - | -
CCN(CC)CCOC(=O)c1ccc(NC(=O)c2ccc(Cl)c(S(=O)(=O)N3CCCCCC3)c2)cc1 | 97.8 | - | - | - | - | -
C/C=C/c1ccc(OCC(=O)Nc2ccncc2)c(OC)c1 | - | - | - | - | - | 15
COc1ccc(OCC(O)CN(C2CCCCC2)C2CCCCC2)cc1 (stereo not given) | - | - | 26 | - | - | -
CCOc1ccc(OCCC(=O)OCC(=O)N2CCN(S(=O)(=O)c3ccc(Cl)cc3)CC2)cc1 | - | - | - | - | - | -
CN(C)CC/C=C1/c2cc(F)ccc2CSc2ccc(F)cc21 | 100 | - | - | - | - | -
CCN(C(=O)c1ccco1)C1C2CC3CC(C2)CC1C3 (stereo not given) | - | - | - | - | - | -
CCN(C)C1CN(Cc2cn(Cc3cccc(C(F)(F)F)c3)nn2)S(=O)(=O)C1 (stereo not given) | . | . | - | . | - | -
Fc1ccc(CNCc2ccc3c(c2)OCO3)cc1 | - | - | - | - | - | -
N#Cc1ccc(CN(Nc2ccccc2)c2ccccc2)cc1 | - | - | 29.2 | - | - | -
Cc1c(C(=O)NCCC2=CCCCC2)oc2ccc(S(=O)(=O)N3CCC4(CC3)OCCO4)cc12 | 35 | - | - | - | - | -
O=C(Nc1ccc(F)cc1)NC1CCCCCCC1 | - | - | - | - | - | -
CCc1ccc(NC(=O)Nc2ccc3c(c2)N(C)C(=O)CS3)cc1 | - | - | - | - | - | -
Cc1ccc(C)c(OCc2cc(C(=O)N3CCN(c4ccccc4C)CC3C)no2)c1 (stereo not given) | - | - | - | - | - | -
NC(=O)COC(=O)C1c2ccccc2Oc2ccccc21 | - | - | - | - | - | -
C[N+](C)(C)CC/C=C1/c2ccccc2CSc2ccccc21 | 96 | - | - | - | - | -
CN(C)CC#CCC(O)(c1ccccc1)C1CCCCC1 (stereo not given) | 100 | - | - | - | - | -
Cc1ccc2c(c1)C1CN(C)CCC1N2C(=O)c1ccc(Cl)c(S(=O)(=O)N2CCOCC2)c1 (stereo not given) | 79 | - | - | - | - | -
SMILES | M1 antag | M1 PAM | CHO-K1 Ca antag | CHRM1 agonist | M1 PAM parental | CHO-K1 Ca ag
O=C(CC(=O)c1ccccc1)c1ccccc1 | - | - | - | - | - | -
CCOC(=O)C1CCN(CC(O)COc2ccc(S(=O)(=O)N3CCCC3)cc2[N+](=O)[O-])CC1 (stereo not given) | 40 | - | - | - | - | -
O=C(CN(C(=O)c1csnn1)c1cccc2c1CCCC2)NCc1ccccc1 | - | - | - | - | - | -
CC(=O)Nc1c(NC(C)C)c2ccccc2oc1=O | - | - | - | - | - | -
CCOC(=O)N1CCC(NCCNC(=O)c2ccco2)CC1 | - | - | - | - | - | -
O=C(Nc1ccccc1)Nc1cc(OCC(F)(F)F)cc(OCC(F)(F)F)c1 | 25 | - | 32 | - | - | -
